Records with an inconclusive call do not appear. The source made the active and inactive calls. Rule for the calls: active = hit-call score of the fitted dose curve at least 0.9, where 1 is the maximum; inconclusive = response in the unintended direction; inactive = score below 0.9.
Legend:
[1] = target: human Matrix Metalloproteinase-9 (MMP9), MMP9 (gene 4318) (UniProt P14780); test: NVS_ENZ_hMMP9: NovaScreen (NVS) Enzymatic Assay for human Matrix Metalloproteinase-9 (MMP9) (AID 2283190);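 note: cell-free recombinant MMP9 protease activity read by fluorescent substrate signal; active means inhibition seen as loss of fluorescence signal versus DMSO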
How it was run: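 Inhibition was scored as loss of fluorescence signal against DMSO controls. The recombinant protease was exposed to chemicals for 1 hour before reading; initial testing used 25 uM in duplicate.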

[2] = target: human c-Jun N-terminal Kinases (JNK2), MAPK9 (gene 5601) (UniProt P45984); test: NVS_ENZ_hJNK2: NovaScreen (NVS) Enzymatic Assay for human c-Jun N-terminal Kinases (JNK2) (AID 2283171)
Experimental: (§1) NVS_ENZ_hJNK2 is a biochemical, single-readout assay that uses extracted gene-proteins in a cell-free assay. Measurements were taken 1 hour after chemical dosing in a 384-well plate.NVS_ENZ_hJNK2 is one of one assay component(s) measured or calculated from the NVS_ENZ_hJNK2 assay. It is designed to make measurements of enzyme activity, a form of enzyme reporter, as detected with fluorescence intensity signals by Fluorescence and electrophoretic mobility shift technology.Data from the assay component NVS_ENZ_hJNK2 was analyzed into 1 assay endpoint. This assay endpoint, NVS_ENZ_hJNK2, was analyzed in the positive analysis fitting direction relative to DMSO as the negative control and baseline of activity. Using a type of enzyme reporter, loss-of-signal activity can be used to understand changes in the enzymatic activity as they relate to the gene MAPK9. Furthermore, this assay endpoint can be referred to as a primary readout, because this assay has produced multiple assay endpoints where this one serves a enzymatic activity function. To generalize the intended target to other relatable targets, this assay endpoint is annotated to the kinase intended target family, where the subfamily is serine/threonine kinase. […]

[3] = target: human LYN Proto-Oncogene, Src family Tyrosine Kinase (LynA), LYN (gene 4067) (UniProt P07948); test: NVS_ENZ_hLynA: NovaScreen (NVS) Enzymatic Assay for human LYN Proto-Oncogene, Src family Tyrosine Kinase (LynA) (AID 2283173)
How it was run: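 Recombinant kinase with fluorescent substrate; product separated from substrate by electrophoretic mobility shift and read 1 h after dosing. Duplicate screen at 25 uM, then concentration-response up to 50 uM; activity scored as signal loss against DMSO.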

[4] = target: Mitogen-activated protein kinase 3 (Homo sapiens) (UniProt P27361); test: NVS_ENZ_hMAPK3: NovaScreen (NVS) Enzymatic Assay for human Mitogen-Activated Protein Kinase 3 (MAPK 3) (AID 2283177)
How it was run: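 Cell-free enzymatic assay with recombinant protein and specific substrate; fluorescence and electrophoretic mobility shift read-out 1 h after dosing. Primary screen duplicate at 25 uM; actives then run in concentration-response up to 50 uM, loss of signal versus DMSO.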

[5] = target: Collagenase 3 (Homo sapiens) (UniProt P45452); test: NVS_ENZ_hMMP13: NovaScreen (NVS) Enzymatic Assay for human Matrix Metalloproteinase-13 (MMP13) (AID 2283182)
How it was run: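 Recombinant MMP13 cleaving fluorescent substrate, cell-free, measured 1 h after dosing. Primary duplicate screen at 25 uM; actives tested in concentration-response up to 50 uM; loss of signal relative to DMSO.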

[6] = target: human Phosphodiesterase 4A1 (PDE4A1), PDE4A (gene 5141) (UniProt P27815); test: NVS_ENZ_hPDE4A1: NovaScreen (NVS) Enzymatic Assay for human Phosphodiesterase 4A1 (PDE4A1) (AID 2283191)
How it was run: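 Cell-free recombinant human PDE4A1 with fluorescent substrate; product separated by electrophoretic mobility shift, 1 h. Screened at 25 uM, then up to 50 uM in concentration-response; loss of signal fitted against DMSO.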

[7] = target: cAMP-dependent protein kinase catalytic subunit alpha (Homo sapiens) (UniProt P17612); test: NVS_ENZ_hPKA: NovaScreen (NVS) Enzymatic Assay for human Protein Kinase A (PKA) (AID 2283192)
How it was run: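 Recombinant human PKA with specific fluorescent substrate, product separated by electrophoretic mobility shift, read 1 h after dosing. Primary screen at 25 uM in duplicate; actives then run in concentration-response up to 50 uM, activity relative to DMSO.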

[8] = target: human MAP Kinase-Activated Protein Kinase 2 (MAPKAPK2), MAPKAPK2 (gene 9261) (UniProt P49137); test: NVS_ENZ_hMAPKAPK2: NovaScreen (NVS) Enzymatic Assay for human MAP Kinase-Activated Protein Kinase 2 (MAPKAPK2) (AID 2283178)
How it was run: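 Cell-free recombinant human MAPKAPK2 activity measured by fluorescence with electrophoretic mobility shift separation of substrate and product, 1 hr after dosing. Loss of signal versus DMSO; primary screen at 25 uM, concentration-response up to 50 uM.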

[9] = target: human Matrix Metalloproteinase-3 (MMP3), MMP3 (gene 4314) (UniProt P08254); test: NVS_ENZ_hMMP3: NovaScreen (NVS) Enzymatic Assay for human Matrix Metalloproteinase-3 (MMP3) (AID 2283185)
How it was run: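 Cell-free recombinant human MMP3 activity, fluorescence intensity read 1 h after dosing. Primary screen duplicate at 25 uM, actives retested in concentration series; loss of signal vs DMSO baseline.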

[10] = target: human Mitogen- and Stress-activated Protein Kinase-1 (Msk1), RPS6KA5 (gene 9252) (UniProt O75582); test: NVS_ENZ_hMsk1: NovaScreen (NVS) Enzymatic Assay for human Mitogen- and Stress-activated Protein Kinase-1 (Msk1) (AID 2283187)
Experimental: as §1, with “NVS_ENZ_hMsk1” for “NVS_ENZ_hJNK2”, “plate.NVS_ENZ_hMsk1” for “plate.NVS_ENZ_hJNK2”, “NVS_ENZ_hMsk1,” for “NVS_ENZ_hJNK2,”, “RPS6KA5.” for “MAPK9.”

Chain of human Matrix Metalloproteinase-9 (MMP9), MMP9 (gene 4318) (P14780 whole entry, looked up): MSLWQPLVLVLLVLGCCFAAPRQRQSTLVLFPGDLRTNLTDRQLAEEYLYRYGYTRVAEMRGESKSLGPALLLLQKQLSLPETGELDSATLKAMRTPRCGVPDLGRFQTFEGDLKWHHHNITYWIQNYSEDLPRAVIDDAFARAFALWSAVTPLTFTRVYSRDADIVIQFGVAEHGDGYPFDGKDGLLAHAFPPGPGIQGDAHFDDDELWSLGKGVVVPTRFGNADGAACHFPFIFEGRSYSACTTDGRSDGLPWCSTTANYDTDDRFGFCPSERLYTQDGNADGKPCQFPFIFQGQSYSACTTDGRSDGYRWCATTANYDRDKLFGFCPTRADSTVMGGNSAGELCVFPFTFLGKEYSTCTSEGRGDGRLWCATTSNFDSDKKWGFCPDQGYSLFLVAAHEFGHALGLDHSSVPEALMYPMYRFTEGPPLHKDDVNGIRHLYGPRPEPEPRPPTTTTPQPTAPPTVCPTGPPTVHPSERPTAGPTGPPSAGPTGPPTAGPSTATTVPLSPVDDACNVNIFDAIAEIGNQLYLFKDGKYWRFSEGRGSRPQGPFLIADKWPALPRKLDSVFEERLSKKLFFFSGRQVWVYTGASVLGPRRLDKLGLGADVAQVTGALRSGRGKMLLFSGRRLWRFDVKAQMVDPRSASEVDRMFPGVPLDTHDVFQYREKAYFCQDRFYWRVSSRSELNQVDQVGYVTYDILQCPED
Chain of Mitogen-activated protein kinase 3 (Homo sapiens) (P27361 whole entry, looked up): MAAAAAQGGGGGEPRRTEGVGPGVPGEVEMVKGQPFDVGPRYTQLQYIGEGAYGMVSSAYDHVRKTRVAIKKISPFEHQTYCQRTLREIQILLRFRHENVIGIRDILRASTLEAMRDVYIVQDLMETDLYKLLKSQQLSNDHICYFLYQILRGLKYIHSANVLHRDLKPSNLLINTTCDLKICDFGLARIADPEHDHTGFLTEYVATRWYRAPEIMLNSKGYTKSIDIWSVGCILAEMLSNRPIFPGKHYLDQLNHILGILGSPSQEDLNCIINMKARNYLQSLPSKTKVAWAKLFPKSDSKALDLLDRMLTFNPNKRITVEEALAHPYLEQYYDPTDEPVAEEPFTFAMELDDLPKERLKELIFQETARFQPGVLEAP
Chain of human Phosphodiesterase 4A1 (PDE4A1), PDE4A (gene 5141) (P27815 whole entry, looked up): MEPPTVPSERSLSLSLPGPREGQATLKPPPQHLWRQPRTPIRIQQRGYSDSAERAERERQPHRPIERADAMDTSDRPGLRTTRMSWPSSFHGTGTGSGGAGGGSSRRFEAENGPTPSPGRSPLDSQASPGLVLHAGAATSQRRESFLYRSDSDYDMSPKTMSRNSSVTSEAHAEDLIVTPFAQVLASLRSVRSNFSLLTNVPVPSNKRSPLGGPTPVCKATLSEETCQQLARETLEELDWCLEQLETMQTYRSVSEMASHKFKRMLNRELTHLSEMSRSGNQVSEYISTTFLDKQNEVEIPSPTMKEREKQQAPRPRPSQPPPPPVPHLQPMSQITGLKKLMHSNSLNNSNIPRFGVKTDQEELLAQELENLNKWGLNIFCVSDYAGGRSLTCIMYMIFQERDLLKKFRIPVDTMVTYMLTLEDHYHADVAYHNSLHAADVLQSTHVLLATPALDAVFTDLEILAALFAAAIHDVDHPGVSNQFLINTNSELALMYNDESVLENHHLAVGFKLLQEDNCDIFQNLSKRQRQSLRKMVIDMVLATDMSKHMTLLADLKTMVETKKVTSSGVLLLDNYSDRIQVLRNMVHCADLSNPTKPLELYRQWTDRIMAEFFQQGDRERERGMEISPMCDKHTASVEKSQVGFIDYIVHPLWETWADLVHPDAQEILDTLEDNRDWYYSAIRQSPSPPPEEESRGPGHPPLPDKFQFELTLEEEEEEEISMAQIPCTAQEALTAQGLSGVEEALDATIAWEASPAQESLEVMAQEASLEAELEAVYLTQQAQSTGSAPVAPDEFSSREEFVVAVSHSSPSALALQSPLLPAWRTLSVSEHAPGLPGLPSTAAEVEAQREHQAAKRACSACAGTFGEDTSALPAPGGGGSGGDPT
Chain of human c-Jun N-terminal Kinases (JNK2), MAPK9 (gene 5601) (P45984 whole entry, looked up): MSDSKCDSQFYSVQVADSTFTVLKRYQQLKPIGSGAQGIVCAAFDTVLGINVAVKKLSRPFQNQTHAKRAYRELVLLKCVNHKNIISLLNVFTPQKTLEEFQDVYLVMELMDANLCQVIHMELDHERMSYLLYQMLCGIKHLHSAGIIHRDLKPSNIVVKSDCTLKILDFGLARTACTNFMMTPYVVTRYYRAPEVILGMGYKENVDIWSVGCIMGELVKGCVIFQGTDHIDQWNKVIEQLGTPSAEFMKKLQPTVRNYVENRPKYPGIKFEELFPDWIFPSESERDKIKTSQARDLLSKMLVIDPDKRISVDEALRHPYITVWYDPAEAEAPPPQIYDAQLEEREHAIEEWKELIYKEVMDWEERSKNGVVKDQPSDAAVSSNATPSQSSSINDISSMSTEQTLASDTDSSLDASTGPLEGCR
Chain of human MAP Kinase-Activated Protein Kinase 2 (MAPKAPK2), MAPKAPK2 (gene 9261) (P49137 whole entry, looked up): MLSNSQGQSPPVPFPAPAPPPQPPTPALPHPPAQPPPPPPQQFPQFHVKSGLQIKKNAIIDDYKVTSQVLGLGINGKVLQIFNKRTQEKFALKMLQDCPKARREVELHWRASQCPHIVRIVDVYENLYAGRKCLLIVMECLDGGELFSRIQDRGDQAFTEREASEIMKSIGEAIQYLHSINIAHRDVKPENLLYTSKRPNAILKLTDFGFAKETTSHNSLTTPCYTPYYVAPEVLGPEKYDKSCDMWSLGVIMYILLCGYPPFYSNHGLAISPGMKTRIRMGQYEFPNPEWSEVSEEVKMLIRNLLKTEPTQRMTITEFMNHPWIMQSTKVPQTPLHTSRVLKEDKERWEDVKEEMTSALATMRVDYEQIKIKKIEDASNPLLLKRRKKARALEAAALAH
Chain of human LYN Proto-Oncogene, Src family Tyrosine Kinase (LynA), LYN (gene 4067) (P07948 whole entry, looked up): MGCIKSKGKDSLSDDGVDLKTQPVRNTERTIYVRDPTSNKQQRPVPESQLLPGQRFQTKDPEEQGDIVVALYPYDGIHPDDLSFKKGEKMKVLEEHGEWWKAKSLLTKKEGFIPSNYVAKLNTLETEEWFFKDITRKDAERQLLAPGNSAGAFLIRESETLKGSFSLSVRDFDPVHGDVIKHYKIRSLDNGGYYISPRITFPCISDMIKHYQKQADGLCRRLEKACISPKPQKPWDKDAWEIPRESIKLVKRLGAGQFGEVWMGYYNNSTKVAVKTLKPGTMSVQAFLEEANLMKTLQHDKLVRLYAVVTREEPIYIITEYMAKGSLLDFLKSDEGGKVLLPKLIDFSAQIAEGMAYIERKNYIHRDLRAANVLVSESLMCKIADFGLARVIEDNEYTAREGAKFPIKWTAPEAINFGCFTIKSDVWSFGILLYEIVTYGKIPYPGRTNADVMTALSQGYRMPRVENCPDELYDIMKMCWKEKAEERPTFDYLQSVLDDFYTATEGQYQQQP
Chain of human Mitogen- and Stress-activated Protein Kinase-1 (Msk1), RPS6KA5 (gene 9252) (O75582 whole entry, looked up): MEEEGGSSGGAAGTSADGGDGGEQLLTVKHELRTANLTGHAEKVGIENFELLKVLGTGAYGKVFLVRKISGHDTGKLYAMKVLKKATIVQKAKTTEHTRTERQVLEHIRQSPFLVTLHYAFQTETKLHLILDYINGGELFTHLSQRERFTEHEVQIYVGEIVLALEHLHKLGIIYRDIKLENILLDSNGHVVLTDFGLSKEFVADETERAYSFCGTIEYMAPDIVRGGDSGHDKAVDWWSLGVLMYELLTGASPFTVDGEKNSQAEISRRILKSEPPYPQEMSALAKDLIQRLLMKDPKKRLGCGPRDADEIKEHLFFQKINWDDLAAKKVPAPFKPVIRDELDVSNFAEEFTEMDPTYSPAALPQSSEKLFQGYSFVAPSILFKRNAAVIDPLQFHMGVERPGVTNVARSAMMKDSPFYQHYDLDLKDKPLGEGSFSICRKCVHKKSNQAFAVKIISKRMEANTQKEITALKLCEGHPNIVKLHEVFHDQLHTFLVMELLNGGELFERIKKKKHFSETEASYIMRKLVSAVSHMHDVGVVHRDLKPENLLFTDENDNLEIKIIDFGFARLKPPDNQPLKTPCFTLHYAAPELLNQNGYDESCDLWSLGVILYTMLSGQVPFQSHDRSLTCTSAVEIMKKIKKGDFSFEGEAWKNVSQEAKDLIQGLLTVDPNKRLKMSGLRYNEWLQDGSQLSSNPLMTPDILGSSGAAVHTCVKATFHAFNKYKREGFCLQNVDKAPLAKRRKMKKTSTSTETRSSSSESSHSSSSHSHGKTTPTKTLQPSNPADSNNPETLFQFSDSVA
Chain of human Matrix Metalloproteinase-3 (MMP3), MMP3 (gene 4314) (P08254 whole entry, looked up): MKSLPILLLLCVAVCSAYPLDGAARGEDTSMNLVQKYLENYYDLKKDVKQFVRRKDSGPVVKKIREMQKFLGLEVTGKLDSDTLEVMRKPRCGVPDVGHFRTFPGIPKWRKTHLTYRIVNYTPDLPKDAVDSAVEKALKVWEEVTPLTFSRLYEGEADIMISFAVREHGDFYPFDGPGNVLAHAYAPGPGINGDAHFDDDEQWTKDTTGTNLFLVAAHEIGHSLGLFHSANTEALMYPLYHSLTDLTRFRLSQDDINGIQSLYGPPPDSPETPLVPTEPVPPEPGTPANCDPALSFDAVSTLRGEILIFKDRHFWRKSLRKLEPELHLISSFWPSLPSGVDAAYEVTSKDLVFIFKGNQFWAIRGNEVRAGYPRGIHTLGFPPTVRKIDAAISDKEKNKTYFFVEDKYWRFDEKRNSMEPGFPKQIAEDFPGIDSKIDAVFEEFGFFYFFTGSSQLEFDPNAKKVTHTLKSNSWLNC

CCCCCCCCCCCCCCCCCC[N+](C)(C)Cc1ccccc1
outcome [1]: inactive

Cc1[nH]nc2c1N=C(c1ccccc1Cl)c1cc([N+](=O)[O-])ccc1N2
AC50 [2]: 35.8 µM (active)
AC50 [3]: 25 µM (active)
AC50 [4]: 25 µM (active)
AC50 [5]: 16.2 µM (active)

CS(=O)(=O)c1ccc([C@@H](CC2CCCC2)C(=O)Nc2cnccn2)cc1Cl
outcome [6]: inactive

CCOC(C)=O
AC50 [1]: 4.98 µM (active)

O=C1NS(=O)(=O)c2ccccc21
outcome [7]: inactive

CCCCC(CC)C(=O)O (configuration not stated)
outcome [1]: inactive

CCCCCCCCCCCCOS(=O)(=O)O
AC50 [2]: 37.5 µM (active)
AC50 [4]: 18.1 µM (active)
outcome [8]: inactive
AC50 [9]: 36.7 µM (active)
AC50 [10]: 43 µM (active)
AC50 [6]: 11.8 µM (active)
AC50 [7]: 42.4 µM (active)

CCCCCCCCCCCCCCC
outcome [5]: inactive
